Shown are actives, neighbours in structure and some others; about 2.3% of the full set was active somewhere.
V-ATPase pH = regulators of yeast V-ATPase proton pumping, primary screen, pHLuorin cytosolic pH fluorescence; S. cerevisiae; response, % at 10 µM; actives 0.37% (n = 350,000); in the data active means response mostly above about 7.3%, no sharp cut-off; inactive means mostly below about 5.4%; further: actives read high
ADAM17 inh = ADAM17 inhibitors, primary screen, biochemical, QFRET; Disintegrin and metalloproteinase domain-containing protein 17 (Homo sapiens), P78536; recombinant ADAM17, EDANS/DABCYL FRET peptide cleavage; inhibition, % at 6.95 µM; actives 0.83% (n = 370,000); AID 720648, 2013;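 active means inhibition above the mean of compounds lying between control limits plus 3 SD, set per campaign, cut at about 8.5% in these data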
KLK7 zymogen act = proKLK7 zymogen activators, primary screen, biochemical, fluorescence intensity; Kallikrein-7 (Homo sapiens), P49862; purified proKLK7, EDANS-DABCYL substrate fluorescence; 100% is mature enzyme control, 0% vehicle; activation, % at 7 µM; actives 0.9% (n = 370,000); AID 652039, 2013;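 active means activation above the mean of all tested compounds plus 3 SD, computed per campaign excluding outliers beyond control limits, cut at about 13% in these data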
Target sequence (P49862 whole entry, looked up): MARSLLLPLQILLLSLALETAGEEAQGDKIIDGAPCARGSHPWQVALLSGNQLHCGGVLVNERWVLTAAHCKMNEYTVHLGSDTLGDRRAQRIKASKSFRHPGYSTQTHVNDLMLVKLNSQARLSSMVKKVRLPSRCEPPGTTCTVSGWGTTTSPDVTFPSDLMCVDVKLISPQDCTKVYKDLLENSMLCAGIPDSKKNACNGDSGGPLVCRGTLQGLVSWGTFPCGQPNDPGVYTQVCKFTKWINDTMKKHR
ADAM10 inh = human ADAM10 inhibitors, primary screen, biochemical, QFRET, HTS | inhibition, % at 7 µM | recombinant ADAM10, EDANS/DABCYL FRET peptide cleavage, 3 h | actives 0.62% (n = 370,000) | Disintegrin and metalloproteinase domain-containing protein 10 (Homo sapiens), O14672;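 active means inhibition above a per-campaign cutoff equal to the mean of compounds falling between control-based bounds plus 3 SD, cut at about 20% in these data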
ADAM10 ctr = ADAM10 inhibitors, counter-screen for ADAM17 exosite inhibitor project, biochemical, FRET, human ADAM10. inhibition, % at 6.95 µM. recombinant ADAM10, EDANS/DABCYL FRET peptide cleavage, 3 h. shares compounds with ADAM17 inh. actives 47% (n = 2,900);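 active means mean inhibition over the triplicate runs exceeds the activity threshold set in the earlier primary screen, cut at about 20% in these data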
ADAM17 confirm = ADAM17 inhibitors, hit retest, confirmation, biochemical, QFRET peptide cleavage | shares compounds with ADAM17 inh | recombinant ADAM17, EDANS/DABCYL QFRET peptide cleavage | inhibition, % at 6.95 µM | actives 65% (n = 2,900) | AID 743257, 2014;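 active means mean inhibition across replicates above the hit cutoff set in the primary screen, cut at about 8.5% in these data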
Of the large screens only hits and unclear results are named; the others gave an inactive call (follow-up assays come after a bar, where shown).

CCC(C)NC(=O)CN1C(=O)CN=C(c2ccccc2)c2ccccc21 (configuration not stated)	none
CSCCC(c1nnnn1C1CCCC1)N1CCC(n2c(=O)[nH]c3ccccc32)CC1 (configuration not stated)	ADAM17 inh 9.2 (no result: V-ATPase pH) | ADAM10 ctr inactive | ADAM17 confirm 10.7
COc1ccc(OC(=O)N(C)C[C@H]2OCc3cnnn3CCCC(=O)N([C@@H](C)CO)C[C@@H]2C)cc1	none (no result: V-ATPase pH)
COc1ccc(C(=O)Nc2cccc(S(=O)(=O)NCc3ccco3)c2)cc1	ADAM17 inh 8.7 | ADAM10 ctr 22.6 | ADAM17 confirm 15.4
Clc1cc(Cl)cc(CN2Cc3ccccc3-n3nncc3C2)c1	none (no result: V-ATPase pH)
Cc1ccccc1C(=O)NCCN1CCC2(CC1)C(=O)NCN2c1ccccc1	none (no result: V-ATPase pH)
CCC(CO)NC(=O)C1C=C2c3cccc4[nH]cc(c34)CC2N(C)C1 (configuration not stated)	none
CSCCC(c1nnnn1C1CCCCC1)N1CCC(n2c(=O)[nH]c3ccccc32)CC1 (configuration not stated)	none (no result: V-ATPase pH)
Cc1cc(O)c2c(c1)OC(C)(C)C1=C2CC(C)CC1 (configuration not stated)	ADAM17 inh 12.1 | ADAM10 ctr 30.4 | ADAM17 confirm 14.1
COC1CC=C2CCN3CCC4=C(CC(=O)OC4)C23C1 (configuration not stated)	none (no result: V-ATPase pH)
C=CCC1(Cc2ccsc2)C(=O)NC(=O)NC1=O	none
COc1ccc(-n2nnnc2C(c2cc3ccccc3o2)N2CCC(n3c(=O)[nH]c4ccccc43)CC2)cc1 (configuration not stated)	ADAM17 inh 9.6 (no result: V-ATPase pH) | ADAM10 ctr 28.3 | ADAM17 confirm 12.9
O=c1[nH]c2ccccc2n1C1CCN(C(c2cccs2)c2nnnn2Cc2ccccc2)CC1 (configuration not stated)	ADAM17 inh 11.1 (no result: V-ATPase pH) | ADAM10 ctr 37.6 | ADAM17 confirm 18.5
CCc1sc(C(=O)N2CCC3(CC2)OCCO3)cc1Br	none
O=C(c1cc2c(s1)CCCCCC2)N1CCC2(CC1)OCCO2	ADAM17 inh 8.7 | ADAM10 ctr inactive | ADAM17 confirm 11.7
O=c1[nH]c2ccccc2n1C1CCN(C(c2ccccc2OC(F)(F)F)c2nnnn2Cc2ccccc2)CC1 (configuration not stated)	ADAM17 inh 11.7 (no result: V-ATPase pH) | ADAM10 ctr 41.8 | ADAM17 confirm 20.3
COc1ccc(C(c2nnnn2Cc2ccccc2)N2CCC(n3c(=O)[nH]c4ccccc43)CC2)cc1 (configuration not stated)	none (no result: V-ATPase pH)
CC(C)=CCc1c(O)cc2c(c1O)C(=O)CC(c1ccc(O)cc1)O2 (configuration not stated)	ADAM17 inh 9.3 | ADAM10 ctr 37.2 | ADAM17 confirm 19.8

Screens from PubChem BioAssay.
